In the library only some 3.8% were active in any assay of this set; here they are far more common.
A549 viability: kills or reduces viability of A549 cells in Nrf2 counter-screen; A549 ARE-Fluc cells, CellTiter-Fluor viability, 18-24 h; Potency, µM (series often up to 46 µM), without a hit: at the highest dose activity change, negative = cytotoxicity, usual class: inhibitors; 390,000 compounds, 0.16% hits; further: on the % scale 0 is the no-effect control and ±100 the full control effect
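Cytotoxicity counterscreen: CellTiter-Fluor fluorescence was measured in A549 ARE_Fluc cells after 18-24 h of compound exposure in a concentration series. The subsequent BugLite luminescent read reports ARE-luciferase activity.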
ELG1 DNA repair: blocks ELG1-dependent DNA repair in HEK293T cells. HEK293T ELG1-luciferase reporter, luminescence, 16 h; DNA damage induced by 5-fluorouridine. Potency, µM (titrated, usually from 46.1 µM), for the others: at the top dose activity change, negative = inhibition, actives largely listed as inhibitors. 330,000 compounds, 2.3% hits; further: on the % scale 0 is the no-effect control and ±100 the full control effect; nearly all actives have a fitted effect of over 55% in size
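Cells (2,000 per well) received 5-fluorouridine plus test compound or DMSO and were incubated 16 hr at 37 °C, 5% CO2. Luciferase activity was read by luminescence 30 min after ONE-Glo addition; signal suppression marked inhibition of damage-induced ELG1 function.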
Nrf2 activator: Nrf2 pathway activation. 410,000 compounds, 0.31% hits. AREc32 ARE-luciferase reporter (MCF7-derived line), luminescence, 24 h. Potency, µM (doses to about 46.1 µM), for inactives: at the highest dose activation, most hits filed as activators; further: % of control where 0% means no effect; nearly all actives have a fitted effect of over 65% in size
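Luciferase luminescence (Steady-Glo, 30 min at room temperature) served as the read-out of ARE activation in AREc32 cells treated with compounds for 24 hr at 37 deg C.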
mIDH1 inhibitor: human IDH1 R132H inhibition; O75874; IDH1-R132H enzyme, NADPH consumption, diaphorase/resazurin fluorescence; Potency, µM (series often up to 76.6 µM), inactives show top-dose activity change, negative = inhibition, hits mostly inhibitors; 390,000 compounds, 0.093% hits; further: on the % scale 0 is the no-effect control and ±100 the full control effect; nearly all actives have a fitted effect of over 65% in size
Target sequence (O75874 whole entry R132H, stated change not applied): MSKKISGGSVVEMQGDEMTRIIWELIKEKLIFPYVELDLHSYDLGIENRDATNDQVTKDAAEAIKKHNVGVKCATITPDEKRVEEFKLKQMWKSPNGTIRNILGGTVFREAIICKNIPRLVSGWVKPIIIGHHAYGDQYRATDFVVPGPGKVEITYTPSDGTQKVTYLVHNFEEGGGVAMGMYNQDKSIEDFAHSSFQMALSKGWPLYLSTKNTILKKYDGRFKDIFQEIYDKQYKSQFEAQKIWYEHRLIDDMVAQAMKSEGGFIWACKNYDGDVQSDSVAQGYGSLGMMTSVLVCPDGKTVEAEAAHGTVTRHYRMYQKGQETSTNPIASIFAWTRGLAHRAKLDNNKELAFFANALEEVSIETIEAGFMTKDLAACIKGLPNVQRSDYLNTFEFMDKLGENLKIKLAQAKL
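IDH1-R132H (0.5 ug/mL dispensed) in pH 7.5 Tris buffer was preincubated 30 min with compound, then given a substrate mix of 0.016 mM NADPH and 2 mM alpha-KG for 80 min at room temperature; remaining NADPH was read by diaphorase/resazurin fluorescence.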
Nrf2 inh: blocks Nrf2 signaling | AID 504444 | A549 ARE-Fluc reporter, luciferase luminescence, 18-24 h | 360,000 compounds, 2.1% hits | Potency, µM (doses to about 46 µM), inactives show at the highest dose activity change, negative = inhibition, hits mostly inhibitors; further: on the % scale 0 is the no-effect control and ±100 the full control effect; nearly all actives have a fitted effect of over 60% in size
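Nrf2 activity is the BugLite luminescence, read 15 min after reagent at room temperature, following CellTiter-Fluor cytotoxicity readout (30 min, 37C). Compound titrations were applied for 18-24 h to 5000 A549 ARE_Fluc cells/well in 5% FBS OPTI-MEM.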
An asterisk follows results filed as active; ? = inconclusive; / = not tested or not shown; [ ] = another dose, or the depositor's remark. The call rests on the fitted dose curve; in most records, active means well fitted curve in the direction sought with a large enough effect; inconclusive means small, poorly fitted or top-dose-only effect, or another doubt; inactive means no such curve, though single readings can be large; an effect the other way counts as inactive or inconclusive. Potency means the concentration at half of the fitted maximal effect.

SMILES | A549 viability | ELG1 DNA repair | Nrf2 activator | mIDH1 inhibitor | Nrf2 inh
CC(C)Cc1nn2c(=O)cc(COC(=O)c3ccc(NC(=O)C4CCCCC4)cc3)nc2s1 | 2% | / | 0% | -5% | /
COc1cccc(CNc2ncnc3cc(OC)c(OC)cc23)c1 | -1% | ? | 0% | 1% | ?
CN(C1CCCCC1)S(=O)(=O)c1ccc(C(=O)N2CCN(c3nc4ccccc4s3)CC2)cc1 | -4% | 9.2µM* | -1% | 1% | ?
Cn1c(=O)oc2cc(S(=O)(=O)N3CCCC(C(=O)NC4CCCc5ccccc54)C3)ccc21 (stereo not given) | 0% | 2.9µM* | -1% | 11% | -4%
O=C(COCc1cc(-c2ccc3c(c2)OCO3)on1)NCc1ccc(F)cc1 | 1% | / | 5% | -9% | 8%
Nc1nc(Cl)cc(N2CCC(c3cc(-c4ccc(Cl)cc4Cl)n[nH]3)CC2)n1 | ? | -6% | 4% | 3% | 10µM*
COc1ccccc1NC(=O)CC(=O)CSc1nnc(-c2ccc(C)cc2)n1-c1ccccc1 | -3% | 6% | -1% | 0% | 15%
CN1C(=O)/C(=C/c2cccc(Cl)c2)Sc2ccc(C(=O)N3CCOCC3)cc21 | -30% | ? | 3% | -8% | 15µM*
O=C(OCC#CCSc1nnc(-c2ccc(Cl)cc2)o1)c1ccc(F)cc1 | 1% | / | / | / | 9%
CCCCN(C(=O)c1ccc(C)cc1)c1c(N)n(CCC)c(=O)[nH]c1=O | 6% | 5% | 0% | 0% | 3%
Cc1ccc(-c2nc(Nc3ccc(N4CCOCC4)cc3)c3ccccc3n2)cc1 | -19% | 23µM* | 13% | 7% | ?
CC1=CC2C(C(O)CC3(C)C2CC(C)C32OCOC23COCO3)C2(C)C/C(=C\O)C(=O)C=C12 (stereo not given) | ? | / | -3% | 0% | 21µM*
O=C(Oc1coc(CSc2nnc(NC(=O)c3cccs3)s2)cc1=O)c1ccccc1 | -2% | 4% | 0% | 2% | 14%
O=C(Cn1nnc(-c2ccccc2)n1)NC1CCS(=O)(=O)C1 (stereo not given) | -2% | 9% | -1% | 7% | -2%
CCOC(=O)c1[nH]cnc1C(=O)Nc1ccc(F)cc1 | -9% | 9% | 0% | 3% | ?
COC(=O)c1cc(NC(=O)c2ccc(Cn3cc(Cl)cn3)o2)cc(C(=O)OC)c1 | ? | ? | 0% | 7% | 21µM*
Cc1cc2c(s1)c1cnn(Cc3c(Cl)cccc3Cl)c(=O)c1n2C | -7% | / | / | / | 4%
CCOc1ccc(-c2nnc(SCC(=O)c3ccc(F)cc3)n2-c2ccccc2)cc1 | 9% | / | 0% | 14% | -16%
CC(=O)c1ccc(N2CCN(C(=O)CCCc3nc4ccccc4s3)CC2)cc1 | 3% | ? | 2% | 9% | 15µM*
COc1ccc2cc(/C=C3\SC(=S)NC3=O)c(N3CCOCC3)nc2c1 | 18µM* | ? | 2% | -14% | 21µM*
CN(C)S(=O)(=O)c1cccc(COc2ccccc2C(=O)Nc2ccccc2)c1 | -15% | ? | -1% | 0% | ?
Cc1cccc(Nc2nnc(-c3ccc(N4CCOCC4)c([N+](=O)[O-])c3)c3ccccc23)c1 | -22% | 8.2µM* | 0% | -5% | ?
COc1ccc(Cl)cc1NC(=O)Cn1ncc2c3ccccc3n(Cc3ccccc3)c2c1=O | 0% | / | 2% | -6% | 5%
Cc1cccc2nc(-c3ccccc3)nc(N[C@@H](CO)c3ccccc3)c12 | -1% | 9.2µM* | 0% | 7% | 8%
CC1(C)CC[C@]2(C(=O)O)CC[C@]3(C)C(=CC[C@@H]4[C@@]5(C)CC[C@H](O[C@@H]6O[C@H](C(=O)O)[C@@H](O)[C@H](O[C@@H]7OC[C@H](O)[C@H](O)[C@H]7O)[C@H]6O)C(C)(C)[C@@H]5CC[C@]43C)[C@@H]2C1 | ? | ? | -3% | -4% | 21µM*
SMILES | A549 viability | ELG1 DNA repair | Nrf2 activator | mIDH1 inhibitor | Nrf2 inh
COc1ccc(/C=N/NC(=O)c2nc(-c3ccccc3)cc(-c3ccccc3)n2)cc1OC | -13% | 4.1µM* | 1% | 6% | ?
c1cc(Nc2ncnc3sccc23)cc(-c2nnc3n2CCCCC3)c1 | -22% | 23µM* | 4% | 3% | -27%
O=C(Nc1nnc(S(=O)(=O)N2CCCCC2)s1)c1cccc(Br)c1 | -8% | -1% | 3% | 37% | 26µM*
CCc1nc2ccccc2c(C(=O)OCC(=O)NCc2ccc3c(c2)OCO3)c1C | 0% | ? | 0% | 0% | 1%
Cc1ccc(C(=O)Nc2ccc3c(c2)N(C)C(=O)c2ccccc2S3)cc1 | ? | / | 1% | -2% | /
CC(OC(=O)c1cccn1C)C(=O)Nc1ccc2c(c1)OCO2 (stereo not given) | 1% | -7% | 2% | -1% | 26µM*
CCc1ccc(Nc2ncc3c(n2)CC(c2ccc(OC)cc2)CC3=O)cc1 (stereo not given) | -14% | -9% | 0% | -2% | -28%
CCc1nn2c(=O)cc(COC(=O)c3cccc(NC(=O)COc4ccccc4F)c3)nc2s1 | 6% | / | -1% | -8% | /
COc1ccccc1/C=C/C(=O)Nc1ccc(N2CCOCC2)cc1 | -23% | 25% | 0% | -3% | 12µM*
Cc1nn(Cc2ccc(F)cc2)c2sc(C(=O)Nc3ccccc3N3CCOCC3)cc12 | 0% | ? | 0% | -6% | -31%
O=C(Nc1ccc(Oc2c(F)c(F)c(F)c(F)c2F)cc1)OC1CCN2Cc3ccccc3N=C12 (stereo not given) | 21µM* | ? | 23% | 4% | 23µM*
Cc1nnsc1C(=O)Nc1ccc(S(=O)(=O)N2CCCCC2)cc1 | -1% | 12µM* | 0% | 10% | ?
Cc1ccc(COC(=O)c2cc(S(=O)(=O)N3CCOCC3)ccc2C)cc1 | 10% | 23µM* | 0% | -1% | 16µM*
C=CCN1C(=O)/C(=C\c2ccc(Cl)cc2)N=C1SCC(=O)NC1CCCCC1 | -10% | 7% | 0% | 1% | 9%
CCN(CCn1cccn1)C(=O)c1ccc2nc(Cc3ccc(OC)cc3)oc2c1 | 1% | 19% | -1% | 4% | 5%
Cn1c(=O)c2c(ncn2Cc2ccccc2)n(C)c1=O | -3% | -23% | 0% | 2% | -15%
NS(=O)(=O)c1ccc(N2N=C(c3ccccc3)CC2c2ccccc2)cc1 (stereo not given) | -3% | ? | 4% | -11% | ?
COc1ccc2[nH]cc(CCNC(=O)c3cnn(-c4ccc(C)cc4)c3C3CCN(C(=O)OC(C)(C)C)CC3)c2c1 | -20% | / | -1% | 6% | 15µM*
CCCCc1nn2c(=O)cc(COC(=O)C(C)Oc3ccccc3)nc2s1 (stereo not given) | 6% | / | 2% | 0% | 5%
Cc1ccc2cc(CN(CCN(C)C)C(=S)Nc3ccccc3)c(=O)[nH]c2c1C | -29% | 9.2µM* | 3% | 2% | -19%
Cc1nc2oc3c(NCc4ccccc4)ncnc3c2c2c1COC(C)(C)C2 | -11% | 7.3µM* | 0% | 3% | ?
Cc1cc(C)c2cc(CN(CCN3CCCC3)C(=O)Nc3ccc(F)cc3)c(=O)[nH]c2c1 | -7% | ? | 9% | -2% | 4%

Source: PubChem BioAssay
